Reference: PubChem BioAssay (NCATS)
Results filed as inconclusive are left out. Active and inactive are the calls of the source. Calls come from the whole dose curve; as a rule, active = well fitted inhibition curve with a large enough effect; inconclusive = small, poorly fitted or top-dose-only effect; inactive = no such curve, though single readings can be large or run the other way.

Legend:
[1] = qHTS for Inhibitors of the Aldehyde Dehydrogenase Family (ALDH1A2, ALDH1A3, ALDH2, ALDH3A1) (AID 2061307); note: nearly all actives have a fitted effect of over 50% in size; for Potency: test system not described further here; potency is the fitted concentration of half-maximal effect
[2] = biological target: Retinal dehydrogenase 2 (Homo sapiens) (UniProt O94788); assay: qHTS for Inhibitors of the Aldehyde Dehydrogenase Family (ALDH1A2) Confirmation screens (AID 2061314); note: nearly all actives have a fitted effect of over 65% in size; note: potency is the fitted concentration of half-maximal effect
[3] = biological target: Retinaldehyde dehydrogenase 3 (Homo sapiens) (UniProt P47895); assay: qHTS for Inhibitors of the Aldehyde Dehydrogenase Family (ALDH1A3) Primary screen (AID 2061315)
[4] = biological target: Aldehyde dehydrogenase 1A1 (Homo sapiens) (UniProt P00352); assay: qHTS for Inhibitors of the Aldehyde Dehydrogenase Family (ALDH1A1) Confirmatory screens (AID 2061316); note: nearly all actives have a fitted effect of over 65% in size; note: potency is the fitted concentration of half-maximal effect
[5] = biological target: Retinaldehyde dehydrogenase 3 (Homo sapiens) (UniProt P47895); assay: qHTS for Inhibitors of the Aldehyde Dehydrogenase Family (ALDH1A3) Confirmatory screens (AID 2061311); note: potency is the fitted concentration of half-maximal effect; nearly all actives have a fitted effect of over 60% in size

Row | Compound | Potency [1] | Potency [2] | Potency [3] | Potency [4] | Potency [5]
1 | CCc1ccc(-c2nn3c(C)nnc3s2)cc1NC(=O)c1ccc(-c2cccc(Cl)c2)o1 | 25.1 µM (active) | 12.7 µM (active) | inactive | 5.04 µM (active) | –
2 | CC(=O)c1ccc(NC(=O)c2cc(S(=O)(=O)N3CCOCC3)ccc2C)cc1 | inactive | inactive | – | – | –
3 | COc1ccc(C2c3c(N)nc(CCc4ccccc4)nc3Oc3ccc4ccccc4c32)cc1OC (stereo not drawn) | inactive | – | inactive | – | –
4 | CN(C)CCCNc1cc(O)c2ncccc2c1 | inactive | – | – | 4 µM (active) | 1.42 µM (active)
5 | O=C(NCc1ccc2c(c1)OCO2)c1csc(N2CCN(c3ccc(F)cc3)CC2)n1 | 0.708 µM (active) | inactive | – | 4.47 µM (active) | –
6 | CNc1sc(-c2cccc3ccccc23)nc1C#N | inactive | 11.3 µM (active) | inactive | 5.04 µM (active) | –
7 | CC(=O)C1CCC2(C)C3=C(CCC12C)C1(C)CCC(=O)C(C)(C)C1CC3 (stereo not drawn) | inactive | – | inactive | – | –
8 | Cc1ccc(NC(=O)CSc2nc3ccccc3nc2N2CCOCC2)cc1 | 25.1 µM (active) | 2.29 µM (active) | – | – | –
9 | Cc1ccnc(NC(=S)N2CCN(c3ccc(Cl)cc3Cl)CC2)c1 | inactive | 11.3 µM (active) | – | 7.98 µM (active) | –
10 | Cc1cccc(NC(=O)N2CC(Oc3ccc(-c4nc(C)no4)cc3)C2)c1 | 3.24 µM (active) | inactive | – | inactive | –
11 | CC(=O)Nc1sc2c(c1-c1ccc(N(C)C)cc1)CCNC2 | 14.2 µM (active) | – | – | 11.3 µM (active) | 3.57 µM (active)
12 | CCc1nnc2sc(-c3ccc(C)c(NC(=O)c4ccc(-c5cccc(Cl)c5)o4)c3)nn12 | 12.6 µM (active) | 3.18 µM (active) | – | – | –
